Measured values from PubChem BioAssay (NCI).
This is part of a sample that, as a whole, favours compounds with a hit. Of some 83,000 tested, about 20% had one in any assay.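 Single-dose data. Exposure time 48 hours. Values below 10 considered active.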 Calls of active or inactive are those of the source.

What was measured:
Assay in all cases: NCI-60 one-dose screen, 48 h (100 = growth as untreated, 0 = no growth, -100 = all killed)
[1] = system: SR leukemia; details: 10 µM unless noted
[2] = system: RPMI-8226 leukemia; details: 10 µM unless noted
[3] = system: OVCAR-8 ovarian; details: 10 µM unless noted
[4] = system: OVCAR-5 ovarian; details: 10 µM unless noted
[5] = system: OVCAR-4 ovarian; details: 10 µM unless noted
[6] = system: SK-OV-3 ovarian; details: 10 µM unless noted
[7] = system: IGROV1 ovarian; details: 10 µM unless noted
[8] = system: OVCAR-3 ovarian; details: 10 µM unless noted
[9] = system: NCI/ADR-RES ovarian; details: 10 µM unless noted
[10] = system: T-47D breast; details: 10 µM unless noted
[11] = system: BT-549 breast; details: 10 µM unless noted
[12] = system: MDA-MB-435 melanoma; details: 10 µM unless noted
[13] = system: SW-620 colon; details: 10 µM unless noted
[14] = system: MCF7 breast; details: 10 µM unless noted
[15] = system: HCT-116 colon; details: 10 µM unless noted
[16] = system: HCC-2998 colon; details: 10 µM unless noted
[17] = system: KM12 colon; details: 10 µM unless noted
[18] = system: HS 578T breast; details: 10 µM

Measured: growth

CCN(CC)CCC(CNc1ccnc2cc(Cl)ccc12)c1ccc(O)cc1 (centres undefined)
inactive: [1] 47.5% | [2] 51.3% | [3] 92.2% | [4] 103% | [5] 91.4% | [6] 104% | [7] 78.1% | [8] 98.7% | [9] 99.8% | [10] 114% | [11] 80.5% | [12] 60.7% | [13] 51.2% | [14] 113% | [15] 49.5% | [16] 88.9% | [17] 82%

c1ccc(C2=Nc3ccccc3SC2)cc1
inactive: [1] 107% | [2] 93.8% | [3] 101% | [4] 98.6% | [5] 91.5% | [6] 110% | [7] 88.6% | [8] 99.4% | [9] 113% | [10] 100% | [11] 107% | [12] 105% | [13] 95.4% | [14] 86.4% | [15] 96.7% | [16] 104% | [17] 97.5%

C[C@@H]1C[C@H](N)C[C@H](c2ccncc2NC(=O)c2ccc(F)c(-c3c(F)cccc3F)n2)C1
active: [1] -17.7% | [2] 4.68% | [10] 4.14%
inactive: [3] 62.6% | [4] 71.3% | [5] 53.2% | [6] 62% | [7] 46.5% | [8] 74.5% | [9] 65.8% | [11] 51.2% | [12] 34.5% | [13] 45.5% | [14] 40.2% | [15] 48.1% | [17] 48.3%

Cc1cc(C)cc(CCCCCCCCCCCCCCCCCC(=O)O)c1
inactive: [1] 107% | [2] 99.4% | [3] 103% | [4] 103% | [5] 105% | [6] 105% | [7] 108% | [8] 102% | [10] 82.4% | [11] 103% | [12] 115% | [13] 108% | [14] 96.1% | [15] 99.9% | [16] 102% | [17] 106%

CCNS(=O)(=O)c1ccc(C)cc1
inactive: [1] 122% | [2] 99.1% | [3] 100% | [4] 97.2% | [5] 103% | [6] 112% | [7] 98.3% | [8] 111% | [9] 108% | [10] 106% | [11] 114% | [12] 111% | [13] 107% | [14] 94.9% | [15] 113% | [16] 106% | [17] 108%

NC(N)=N/N=C/c1ccccc1
inactive: [1] 96% | [2] 89.1% | [3] 99.5% | [4] 93.2% | [5] 101% | [6] 101% | [8] 99.5% | [18] 101% | [9] 104% | [10] 94% | [11] 102% | [12] 93.6% | [13] 104% | [14] 93% | [15] 92.8% | [16] 98.1% | [17] 103%

COc1ccc(-c2nc(-c3cc(OC)cc(OC)c3)[nH]c2-c2ccc(OC)cc2)cc1
active: [2] -11.6% | [10] 6.56%
inactive: [1] 25.3% | [3] 58.1% | [4] 77.7% | [5] 59.7% | [6] 85.6% | [8] 45.3% | [18] 81.5% | [9] 53.9% | [11] 51% | [12] 48.7% | [13] 73.6% | [14] 34.9% | [15] 40.8% | [16] 42.9% | [17] 46.5%

COc1cc2c(cc1OC)C(=O)OC2
inactive: [1] 106% | [2] 367% | [3] 101% | [4] 100% | [5] 108% | [6] 124% | [8] 110% | [18] 109% | [9] 119% | [10] 98.5% | [11] 118% | [12] 103% | [14] 105% | [15] 111% | [16] 118% | [17] 113%

O=C(CI)NCCNc1cccc2c(S(=O)(=O)O)cccc12
inactive: [1] 90.4% | [2] 101% | [3] 110% | [4] 107% | [5] 110% | [6] 106% | [8] 100% | [18] 104% | [9] 106% | [10] 103% | [11] 96.8% | [12] 93.2% | [13] 102% | [14] 99.9% | [15] 96% | [16] 112%
